Screening data (PubChem BioAssay)
Pf growth 48h: Primary qHTS for delayed death inhibitors of the malarial parasite plastid, 48 hour incubation; P. falciparum luciferase growth in erythrocytes, 48 h; AID 504832, 2011; Potency, µM (titrated, usually from 28.7 µM), hits mostly inhibitors; actives 5.9% (n = 310,000)
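Luciferase-expressing parasites in RBCs, 2% Hct / 0.1% parasitemia final; RPMI 1640 + 0.5% Albumax; 37 C, 5% CO2, one generation; luminescence read-out, lower signal = inhibition.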
CHX counter: Cycloheximide Counterscreen for Small Molecule Inhibitors of Shiga Toxin; actives 12% (n = 300,000); max response, %; cell reporter, cycloheximide protein synthesis inhibition counterscreen; in the data active = max response mostly above about 13%, no sharp cut-off; inactive = mostly below about 14%; also: read at 38.3 µM for the half of the compounds with a filed dose
Shiga toxin inh: A qHTS for Small Molecule Inhibitors of Shiga Toxin; Vero cells, Shiga toxin protein synthesis inhibition reporter; inhibition, % at 38.7 µM; actives 9.2% (n = 290,000); in the data active = inhibition mostly above about 28%, no sharp cut-off; inactive = mostly below about 43%
Pf growth 96h: Primary qHTS for delayed death inhibitors of the malarial parasite plastid, 96 hour incubation. P. falciparum luciferase reporter growth, 96 h. Potency, µM (titrated, usually from 28.7 µM), actives largely listed as inhibitors. actives 6.9% (n = 320,000). AID 504834, 2011
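96 h incubation, 37 C, 5% CO2, of luciferase-reporter P. falciparum-infected RBCs (2% hematocrit, 0.05% parasitemia final) with test compounds; endpoint luminescence.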
Of the large screens only hits and unclear results are named; the others gave an inactive call. Most compounds without a hit are left out; they make up all but 21% or so of the library. Unless noted, calls follow the shape of the dose curve; as a rule, active = well fitted inhibition curve with a large enough effect; inconclusive = small, poorly fitted or top-dose-only effect, or another doubt; inactive = no such curve, though single readings can be large or run the other way.

COc1ccc(CC(=O)Nc2cccc(/C(C)=N/NC(=O)C3(C)CC3(Br)Br)c2)cc1 (stereo unspecified)	Pf growth 48h inconclusive, Pf growth 96h inconclusive
O=C(NNC(=O)c1ccccc1F)c1cccs1	none
O=C(O)c1ccc(CSc2nnc(-c3ccco3)o2)cc1	none (no result: Pf growth 48h)
CCOC(=O)N1CCN(Cc2nc(-c3ccccc3)no2)CC1	Shiga toxin inh 62 (no result: Pf growth 96h)
CSc1nc2ccc(Cl)cc2[nH]1	none
COc1cccc(C(=O)/C=C2\NCCc3cc(OC)c(OC)cc32)c1	Pf growth 48h inconclusive, Pf growth 96h inconclusive
O=C(COC(=O)CN1C(=O)COc2ccccc21)NCc1ccc(F)cc1	none (no result: CHX counter, Shiga toxin inh)
Cc1ccc(N2C(=O)CSC2c2ccccn2)cc1Cl (stereo unspecified)	Pf growth 48h inconclusive, CHX counter 25
Cc1occc1C(=O)N1CCC2(CCCN(Cc3ccc(F)c(F)c3)C2)C1 (stereo unspecified)	Pf growth 48h inconclusive
CCCN(CC(=O)Nc1ccccc1OC)C(=O)c1ccc2c(c1)NC(=O)C(C)S2 (stereo unspecified)	Pf growth 48h 10µM, Pf growth 96h inconclusive (no result: CHX counter, Shiga toxin inh)
Nc1ccccc1C(=O)OCCOc1ccccc1	CHX counter 34, Shiga toxin inh 87 (no result: Pf growth 96h)
COc1ccccc1-c1cc(C(F)(F)F)nc(NCc2cccs2)n1	Pf growth 48h inconclusive, Pf growth 96h 5.9µM
Cc1cc(=O)[nH]c(SCC(=O)N2CCCC(C)C2)n1 (stereo unspecified)	none
CCn1nc(C)c([N+](=O)[O-])c1C(=O)NNC(=O)c1ccccc1Cl	none
S=C(Nc1ccc(Cl)cc1)NC1CCCCC1	Pf growth 48h inconclusive, CHX counter 40.8, Shiga toxin inh 67.6
COc1ccccc1/C=C/C(=O)NCCC1=CCCCC1	Pf growth 48h inconclusive, CHX counter 29.1, Shiga toxin inh 117.7, Pf growth 96h inconclusive
CCCCn1c(NS(=O)(=O)c2ccccc2)c(C(=O)OCC)c2nc3ccccc3nc21	Pf growth 48h 1.7µM, Pf growth 96h inconclusive
O=C(CCn1nc(-c2ccc(Cl)cc2)ccc1=O)NCc1ccccn1	Pf growth 96h inconclusive
COc1ccccc1NC(=S)NC1CCCCCC1	Pf growth 96h inconclusive
CCOC(=O)c1cc2oc(C(c3nnnn3C3CCCCC3)N3CCOCC3)cc2[nH]1 (stereo unspecified)	Pf growth 48h 9.3µM, Pf growth 96h 9.3µM
COc1cc([C@@H]2c3cc4c(cc3[C@@H](O)[C@H]3COC(=O)[C@H]23)OCO4)cc(OC)c1O[Si](C)(C)C(C)(C)C	Pf growth 48h 7.4µM, Pf growth 96h 8.3µM
CN1CCN(c2nc(-c3ccccc3)nc(-c3ccccc3)c2C#N)CC1	Pf growth 48h inconclusive, Pf growth 96h inconclusive
Cc1ccc(C)c(Cn2nnc3c(=O)[nH]c(C4CCCN(C(=O)CC(C)C)C4)nc32)c1 (stereo unspecified)	Pf growth 48h inconclusive (no result: Pf growth 96h)
CCn1c(SC(C)C(=O)NCC2CCCO2)nc2scc(-c3ccccc3)c2c1=O (stereo unspecified)	Pf growth 48h 7.4µM, Pf growth 96h 2.9µM (no result: CHX counter, Shiga toxin inh)
Cc1noc(C)c1COc1cccc(C(=O)Nc2ccccc2N2CCOCC2)c1	Pf growth 48h inconclusive, Pf growth 96h 13µM
O=C(c1ccccc1)n1c(=O)cc[nH]c1=O	Pf growth 48h inconclusive (no result: CHX counter, Shiga toxin inh)
N/C(=N\OC(=O)c1cccc(C(F)(F)F)c1)c1cnccn1	CHX counter 30, Shiga toxin inh 59
CC(Sc1nnc(-c2cccnc2)n1C)C(=O)N1CCOCC1 (stereo unspecified)	none (no result: CHX counter, Shiga toxin inh)
Cc1ccc(N(Cc2ccco2)C(=O)c2ccc(N3CCCCC3)c([N+](=O)[O-])c2)cc1	CHX counter 43.7, Shiga toxin inh 105.6, Pf growth 96h 11.7µM
OCCN1CCOCCOc2ccccc2OCCOCC1	none
CC1Cc2ccccc2N1C(=O)CSc1nnc2c(n1)[nH]c1ccccc12 (stereo unspecified)	Pf growth 48h inconclusive, Pf growth 96h inconclusive
COc1cc(CN(C(=O)c2cccs2)C2CCS(=O)(=O)C2)cc(OC)c1OC (stereo unspecified)	Pf growth 96h inconclusive
c1ccc(-c2[nH]ncc2CN2CCN(Cc3ccc4c(c3)OCO4)CC2)cc1	none
CN1C(=O)C2(OCC(CO)([N+](=O)[O-])CO2)c2ccccc21 (stereo unspecified)	CHX counter 14.2, Shiga toxin inh 50.5
COc1ccc(CCNC(=S)N2CCN(S(=O)(=O)c3ccccc3F)CC2)cc1	Pf growth 48h 13µM, Pf growth 96h inconclusive
Cc1c(Cl)c(C(=O)NNC(=S)Nc2ccccc2)nn1C	CHX counter 31.2, Shiga toxin inh 64.4 (no result: Pf growth 96h)
O=C(CN1CCN(Cc2ccccc2F)C1=O)NCc1ccco1	Pf growth 96h 13µM (no result: Pf growth 48h)
COCCn1c(CN(C)Cc2ccccc2)nc2c1c(=O)n(C)c(=O)n2C	Pf growth 96h 5.9µM (no result: Pf growth 48h)
O=C(NCCC(=O)N1CCC2(CC1)NCCc1[nH]cnc12)c1cccc(Cl)c1	none
CC(C)(C)OC(=O)NC(Cc1ccccc1)C(O)c1ccco1 (stereo unspecified)	none (no result: Pf growth 48h, Pf growth 96h)
O=C(O)Cc1sc(NCCc2ccccc2)nc1-c1ccc(F)cc1	none
O=C(/C=C/c1ccc(Br)cc1)NCc1cccs1	CHX counter 50, Shiga toxin inh 112
COc1ccc(-c2cc(C(=O)Nc3cccc(Cl)c3)no2)cc1	CHX counter 42.4, Shiga toxin inh 85.2
CCOc1ccc(N(CC(=O)N2CCCC2)S(=O)(=O)c2ccc(Cl)cc2)cc1	none
CC1=CC(=O)c2ccccc2C1=O	Pf growth 48h inconclusive, Pf growth 96h 15.1µM
CSc1nc(Cl)cc(Nc2ccccc2N)n1	none
CN1CCN(CC(O)COC(c2ccc(Cl)cc2)c2ccc(Cl)cc2)CC1 (stereo unspecified)	Pf growth 96h 9.3µM (no result: Pf growth 48h)
CCn1c2ccccc2c2cc(NC(=O)COC(=O)c3ccc(NC(=O)CC#N)cc3)ccc21	none (no result: CHX counter, Shiga toxin inh)
O=C(O)c1ccc(CSc2nc3ccccc3o2)cc1	Pf growth 96h inconclusive
COC(=O)c1ccc(CNC(=O)C(C)N=C2NS(=O)(=O)c3ccccc32)cc1 (stereo unspecified)	Pf growth 48h inconclusive (no result: CHX counter, Shiga toxin inh)
O=C(Nc1ccc2ccccc2c1)[C@@H]1C[C@H]1[C@@H](NP(=O)(c1ccccc1)c1ccccc1)c1ccccc1	Pf growth 48h 9.3µM, Pf growth 96h inconclusive
COC(c1ccccc1)c1nnc(CCC(=O)NCc2ccc3ncccc3c2)o1 (stereo unspecified)	none
CCOC(=O)c1sc(NC(=O)Nc2ccc(Cl)cc2)nc1C	Pf growth 48h inconclusive, CHX counter 42.9, Shiga toxin inh 72.2
COc1ccc(CN2CC(=O)N(c3ccc(Cl)cc3)C2=S)cc1OC	Pf growth 48h 13µM, Pf growth 96h inconclusive
Fc1cccc(Nc2ncnc3sccc23)c1	CHX counter 9.8
O=C1OCCC/C1=C\c1ccc2c(c1)OCO2	none
O=C1Nc2ccc(S(=O)(=O)NCc3ccccn3)c3cccc1c23	Pf growth 96h 10.4µM (no result: Pf growth 48h)
O=C(NN=C1CCCCCC1)c1cccnc1	CHX counter 31, Shiga toxin inh 84
CSc1cccc(CN(C)C(=O)C2CCC(=O)N(CCCN3CCCC3=O)C2)c1 (stereo unspecified)	Pf growth 96h inconclusive
CCN(Cc1ccncc1)C(=O)c1cc(COc2c(C)cccc2C)on1	Pf growth 48h inconclusive, CHX counter 11, Shiga toxin inh 41
Cc1ccc(CNC(=O)c2ccccc2NC(=O)CN2CC(C)OC(C)C2)cc1 (stereo unspecified)	none
Cc1ccc(OCCCSc2n[nH]c(N)n2)cc1	CHX counter 15
O=S1(=O)N=C(N(Cc2cccs2)c2ccc(O)cc2)c2ccccc21	none
CC(C)CC(=O)NC(=S)Nc1ccc(CN2CCOCC2)cc1	Shiga toxin inh 33, Pf growth 96h inconclusive
